# Source: the supplement of paper PMC11738630
# Tested on: Salmonella enterica serovar Typhimurium 14028s
# Test: approximate change in surviving CFU after surface colonization relative to water-only control (log10 CFU/mL change); higher = more surviving bacteria (less inhibition of surface colonization)
# Conditions: not stated (Biolog proprietary concentration), surface: plastic 96-well plate, 20-24 h at 25 °C
smiles,measurement,setting,value
NC(=O)NC1NC(=O)NC1=O (centres undefined) [Allantoin],approximate change in surviving CFU (log10),"Biolog plate: PM3, Biolog well: G5",0.258
"C[N+](C)(C)CC(O)CC(=O)[O-] (racemic) [D,L-Carnitine]",approximate change in surviving CFU (log10),"Biolog plate: PM2, Biolog well: H5",0.365
O=C(O)Cc1cccc(O)c1 [m-Hydroxy Phenyl Acetic Acid],approximate change in surviving CFU (log10),"Biolog plate: PM1, Biolog well: H3",-1.31
O=C(CO)[C@@H](O)[C@H](O)[C@H](O)CO[C@H]1O[C@H](CO)[C@@H](O)[C@H](O)[C@H]1O [Palatinose],approximate change in surviving CFU (log10),"Biolog plate: PM2, Biolog well: C12",0.751
Nc1[nH]cnc2ncnc1-2 [Adenine],approximate change in surviving CFU (log10),"Biolog plate: PM3, Biolog well: F2",-0.515
NC(N)=O,approximate change in surviving CFU (log10),"Biolog plate: PM3, Biolog well: A5",0.429
O=NO [Nitrite],approximate change in surviving CFU (log10),"Biolog plate: PM3, Biolog well: A3",0.966
O=C(O)C[C@H](O)C(=O)O [L-Malic Acid],approximate change in surviving CFU (log10),"Biolog plate: PM1, Biolog well: G12",1.01
NCCO [2-Aminoethanol],approximate change in surviving CFU (log10),"Biolog plate: PM1, Biolog well: H12",0.365
NCCCCN=C(N)N [Agmatine],approximate change in surviving CFU (log10),"Biolog plate: PM3, Biolog well: D12",-0.193
N [Ammonia],approximate change in surviving CFU (log10),"Biolog plate: PM3, Biolog well: A2",0.0644
NCC(=O)N[C@@H](CC(=O)O)C(=O)O [Glycyl-L-Aspartic Acid],approximate change in surviving CFU (log10),"Biolog plate: PM1, Biolog well: F1",0.929
N[C@@H](Cc1ccc(O)cc1)C(=O)O [L-Tyrosine],approximate change in surviving CFU (log10),"Biolog plate: PM3, Biolog well: C1",0.3
Nc1nc2c(ncn2[C@@H]2O[C@H](CO)[C@@H](O)[C@H]2O)c(=O)[nH]1 [Guanosine],approximate change in surviving CFU (log10),"Biolog plate: PM3, Biolog well: F7",-0.172
O=C(O)[C@@H](O)[C@@H](O)[C@H](O)[C@@H](O)C(=O)O [D-Saccharic Acid],approximate change in surviving CFU (log10),"Biolog plate: PM1, Biolog well: A4",0.708
OC[C@H]1OC(O)[C@H](O)[C@@H](O)[C@H]1O (stereo partly drawn) [D-Galactose],approximate change in surviving CFU (log10),"Biolog plate: PM1, Biolog well: A6",1.59
OC[C@@H](O)[C@H](O)[C@H](O)[C@@H](O)CO [Dulcitol],approximate change in surviving CFU (log10),"Biolog plate: PM1, Biolog well: A12",1.03
O=C[C@H](O)[C@@H](O)[C@H](O)[C@H](O)COP(=O)(O)O [D-Glucose-6-Phosphate],approximate change in surviving CFU (log10),"Biolog plate: PM1, Biolog well: C1",1.22
O[C@@H]1[C@H](O)[C@H](O)CO[C@H]1O [D-Ribose],approximate change in surviving CFU (log10),"Biolog plate: PM1, Biolog well: C4",0.172
O=C(CO)[C@@H](O)[C@H](O)[C@H](O)CO [D-Fructose],approximate change in surviving CFU (log10),"Biolog plate: PM1, Biolog well: C7",2.4
OC[C@H]1O[C@H](O)[C@H](O)[C@@H](O)[C@@H]1O [a-D-Glucose],approximate change in surviving CFU (log10),"Biolog plate: PM1, Biolog well: C9",2.34
OC[C@H]1O[C@H](OC[C@H]2OC(O)[C@H](O)[C@@H](O)[C@@H]2O)[C@H](O)[C@@H](O)[C@H]1O (stereo partly drawn) [D-Melibiose],approximate change in surviving CFU (log10),"Biolog plate: PM1, Biolog well: C11",1.82
CC[C@H](O)C(=O)O [a-Hydroxy Butyric Acid],approximate change in surviving CFU (log10),"Biolog plate: PM1, Biolog well: E7",-2.3
OCC(O)C(O)C(O)CO (centres undefined) [Adonitol],approximate change in surviving CFU (log10),"Biolog plate: PM1, Biolog well: E9",1.37
C[C@H](O)[C@@H](N)C(=O)O [D-Threonine],approximate change in surviving CFU (log10),"Biolog plate: PM1, Biolog well: F4",0.901
O=C(O)[C@@H](O)[C@H](O)[C@H](O)[C@@H](O)C(=O)O [Mucic Acid],approximate change in surviving CFU (log10),"Biolog plate: PM1, Biolog well: F8",1.38
OCC1OC(OC2C(CO)OC(O)C(O)C2O)C(O)C(O)C1O [D-Cellobiose],approximate change in surviving CFU (log10),"Biolog plate: PM1, Biolog well: F11",1.2
OC[C@H]1O[C@@H](O[C@H]2[C@H](O)[C@@H](O)[C@H](O[C@H]3[C@H](O)[C@H](O)[C@H](O[C@@H]4[C@H](O)[C@H](O)[C@H](O)O[C@@H]4CO)O[C@@H]3CO)O[C@@H]2CO)[C@@H](O)[C@@H](O)[C@@H]1O [Mannan],approximate change in surviving CFU (log10),"Biolog plate: PM2, Biolog well: A11",0.837
OC[C@H]1O[C@@H](Oc2ccc(O)cc2)[C@H](O)[C@@H](O)[C@@H]1O [Arbutin],approximate change in surviving CFU (log10),"Biolog plate: PM2, Biolog well: B8",1.29
OC[C@@H](O)[C@@H](O)CO [i-Erythritol],approximate change in surviving CFU (log10),"Biolog plate: PM2, Biolog well: B10",1.35
C[C@@H](O)[C@H](O)[C@H](O)[C@@H](O)C=O [D-Fucose],approximate change in surviving CFU (log10),"Biolog plate: PM2, Biolog well: B11",-0.408
OC[C@@H](O)[C@H](O)[C@@H](O)CO [Xylitol],approximate change in surviving CFU (log10),"Biolog plate: PM2, Biolog well: D8",1.01
O=C(O)C(=O)O [Oxalic Acid],approximate change in surviving CFU (log10),"Biolog plate: PM2, Biolog well: F4",0.429
"O=C1O[C@H](CO)[C@@H](O)[C@H]1O [D-Ribono-1,4-Lactone]",approximate change in surviving CFU (log10),"Biolog plate: PM2, Biolog well: F7",0.944
O=C(O)[C@@H](O)[C@H](O)C(=O)O [D-Tartaric Acid],approximate change in surviving CFU (log10),"Biolog plate: PM2, Biolog well: F11",0.944
"CC(O)C(C)O (centres undefined) [2,3-Butanediol]",approximate change in surviving CFU (log10),"Biolog plate: PM2, Biolog well: H10",-0.708
NC(=O)NC(N)=O [Biuret],approximate change in surviving CFU (log10),"Biolog plate: PM3, Biolog well: A6",-0.258
NCCCC[C@@H](N)C(=O)O [D-Lysine],approximate change in surviving CFU (log10),"Biolog plate: PM3, Biolog well: C7",-0.107
NC(=O)NCCC[C@H](N)C(=O)O [L-Citrulline],approximate change in surviving CFU (log10),"Biolog plate: PM3, Biolog well: C10",0.665
Nc1cc[nH]c(=O)n1 [Cytosine],approximate change in surviving CFU (log10),"Biolog plate: PM3, Biolog well: F5",1.14
O=c1[nH]c(=O)c2nc[nH]c2[nH]1 [Xanthine],approximate change in surviving CFU (log10),"Biolog plate: PM3, Biolog well: G1",0.408
Oc1nc(O)c2nc(O)[nH]c2n1,approximate change in surviving CFU (log10),"Biolog plate: PM3, Biolog well: G3",1.14
O=C1NC(=O)C(=O)C(=O)N1 [Alloxan],approximate change in surviving CFU (log10),"Biolog plate: PM3, Biolog well: G4",-3.16
C[C@H](N)C(=O)N[C@@H](CCC(=O)O)C(=O)O,approximate change in surviving CFU (log10),"Biolog plate: PM3, Biolog well: H3",0.451
NCC(=O)N[C@@H](CC(N)=O)C(=O)O,approximate change in surviving CFU (log10),"Biolog plate: PM3, Biolog well: H8",0.107
NCC(=O)N[C@@H](CCC(=O)O)C(=O)O,approximate change in surviving CFU (log10),"Biolog plate: PM3, Biolog well: H10",0.472
CSCC[C@H](N)C(=O)N[C@@H](C)C(=O)O,approximate change in surviving CFU (log10),"Biolog plate: PM3, Biolog well: H12",0.0214
NC(=O)CC[C@H](N)C(=O)O [L-Glutamine],approximate change in surviving CFU (log10),"Biolog plate: PM1, Biolog well: E1",0.322
same,approximate change in surviving CFU (log10),"Biolog plate: PM3, Biolog well: B1",-0.0429
